Screening data from PubChem.
Rows were chosen to be rich in hits. Some 2.8% of all compounds tested hit in one or more screens of this group.
PAX8 inh HTS: lowers PAX8-driven luciferase in RMG-I cells | RMG-I TPO-luciferase reporter, SteadyGlo, 24 h | AID 652154 | hit rate 1.2% among 360,000 | inhibition, % at 12.6 µM;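 active = mean replicate inhibition at least 60% with every replicate also reaching 60%; inconclusive = only one of the two criteria is met; inactive = mean below 60% and not all replicates reaching 60%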;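 note: luciferase light reporting Pax8 driven TPO promoter activity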
Peg3 promoter: reduces Peg3 promoter-driven luciferase expression in HeLa | HeLa PEG-Prom luciferase reporter, luminescence, overnight | inhibition, % at 20 µM | hit rate 1.7% among 360,000;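 active = inhibition of at least 50% at 20 µM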
Shn3 inh set2: reduces Shn3 3'UTR luciferase signal in osteoblasts; Clone20 osteoblast Shn3 3'UTR firefly luciferase, 24 h; inhibition, % at 12.5 µM; hit rate 0.52% among 360,000;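 active = mean inhibition of at least 75% with every replicate also reaching 75%; inconclusive = mean inhibition at least 75% but some replicate below; inactive = mean inhibition below 75%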
HIF-2a inh: HIF-2a inhibition | inhibition, % at 18.8 µM | 786-0 RCC cells HIF-2a reporter, luciferase luminescence, overnight | hit rate 0.72% among 360,000;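 active = inhibition of the luminescence signal of 40% or more relative to plate controls, in a single-dose primary screen at 18.75 µM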
TRPM1 prom inh: reduces MITF-dependent TRPM1 promoter luciferase signal; SK-MEL-5 TRPM1 promoter luciferase, 24 h; inhibition, % at 12.5 µM; hit rate 0.83% among 330,000;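 active = mean inhibition across replicates of 60% or more, whatever share of single replicates reaches that level; inconclusive = some that reach 60%, reason not given; inactive = mean inhibition across replicates below 60%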
LMP1 NFkB inh: Epstein-Barr LMP1 NF-kappaB reporter inhibition; LMP1-induced NF-kappaB luciferase reporter cells, luminescence; hit rate 0.69% among 350,000; AID 504558; inhibition, % at 12.5 µM; in the data active = inhibition above about 41%; inconclusive = no clear call, values can overlap the other calls
Mdm2-MdmX confirm: confirmation of inhibitors of human Mdm2/MdmX interaction, set 2. shares compounds with HIF-2a inh. SaOS-2 split-luciferase Mdm2/MdmX complementation, luminescence. inhibition, % at 8 µM. hit rate 99% among 740;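 active = mean inhibition of the luminescence signal across two replicates at or above 26 percent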
Target sequence (O15151 whole entry, looked up): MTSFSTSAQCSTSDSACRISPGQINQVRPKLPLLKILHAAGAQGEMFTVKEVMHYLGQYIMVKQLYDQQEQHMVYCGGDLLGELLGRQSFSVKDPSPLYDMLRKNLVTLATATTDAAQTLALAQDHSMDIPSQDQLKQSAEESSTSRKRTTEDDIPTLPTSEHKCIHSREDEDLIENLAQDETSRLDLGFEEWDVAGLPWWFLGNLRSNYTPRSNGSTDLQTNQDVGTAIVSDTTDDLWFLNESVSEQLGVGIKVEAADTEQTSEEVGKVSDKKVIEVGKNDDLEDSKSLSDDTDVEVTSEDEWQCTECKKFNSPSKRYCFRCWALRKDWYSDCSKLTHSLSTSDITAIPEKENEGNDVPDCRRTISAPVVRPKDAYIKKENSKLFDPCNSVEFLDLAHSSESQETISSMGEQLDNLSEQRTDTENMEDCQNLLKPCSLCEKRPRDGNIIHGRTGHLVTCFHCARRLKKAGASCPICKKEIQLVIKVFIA
Target sequence (Q00987 whole entry, looked up): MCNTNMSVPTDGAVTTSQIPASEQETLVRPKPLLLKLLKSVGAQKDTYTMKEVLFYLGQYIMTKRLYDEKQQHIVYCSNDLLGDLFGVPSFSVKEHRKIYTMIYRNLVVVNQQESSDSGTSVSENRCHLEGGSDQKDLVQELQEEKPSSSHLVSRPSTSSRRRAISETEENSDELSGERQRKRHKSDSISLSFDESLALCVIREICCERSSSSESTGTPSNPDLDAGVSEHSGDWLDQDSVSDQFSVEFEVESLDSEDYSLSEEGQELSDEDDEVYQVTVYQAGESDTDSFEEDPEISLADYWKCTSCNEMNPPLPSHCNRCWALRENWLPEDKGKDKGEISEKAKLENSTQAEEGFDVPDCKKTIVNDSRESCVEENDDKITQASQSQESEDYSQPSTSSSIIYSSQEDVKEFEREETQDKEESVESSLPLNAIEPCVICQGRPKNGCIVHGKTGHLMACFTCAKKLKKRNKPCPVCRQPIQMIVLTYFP
HIF-2a conf: HIF-2a inhibition, single concentration confirmation; shares compounds with HIF-2a inh; 786-0 RCC cells, HIF-2a luciferase reporter luminescence, overnight; inhibition, % at 18.8 µM; hit rate 56% among 1,800;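 active = mean inhibition across four replicates of at least 40 percent at the single tested concentration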
HIF-1a counter: HIF-1a inhibition counter-screen for HIF-2a hits; MiaPaCa-2 HIF-1a luciferase reporter, desferoxamine, overnight; hit rate 72% among 1,800; shares compounds with HIF-2a inh; inhibition, % at 18.8 µM; AID 651589;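 active = mean inhibition of the reporter signal across four replicates at the single tested dose of 50% or more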
A number is an active result; . = inactive; ? = inconclusive; / = no result given.

SMILES | PAX8 inh HTS | Peg3 promoter | Shn3 inh set2 | HIF-2a inh | TRPM1 prom inh | LMP1 NFkB inh | HIF-2a conf | HIF-1a counter | others
CC(=O)Nc1ccc(Sc2ccc([N+](=O)[O-])o2)cc1 | 114 | 97 | 99 | 91 | 95 | . | 94 | 103
Cn1nnnc1Sc1ncnc2scc(-c3cccc(F)c3)c12 | 105 | 102 | . | 75 | 78 | . | 54 | 104 | Mdm2-MdmX confirm=103
CCSc1nc2ccccc2n1C(=O)/C=C/c1ccc(OC)c(OC)c1 | 64 | 103 | 96 | 78 | 76 | 82 | . | 101 | Mdm2-MdmX confirm=102
O=C(O)c1ccc(CSc2nc3c(c(=O)[nH]2)CCC3)cc1 | . | . | . | . | / | / | / | /
CO[C@@H]1CN(C)C(=O)c2ccc(NC(C)=O)cc2OC[C@@H](C)N(CC2CCCCC2)C[C@@H]1C | . | / | / | / | / | / | / | /
S=C(Nc1ccccc1)Nc1nc2ccccc2n1CCOc1ccccc1 | . | . | . | 90 | . | . | . | 97
C[C@H]1CCCCO[C@H](CN(C)Cc2ccc(C(F)(F)F)cc2)[C@@H](C)CN([C@@H](C)CO)C(=O)c2cc(NC(=O)CCC(F)(F)F)ccc2O1 | . | / | / | / | / | / | / | /
O=C(OCc1cnc(Cl)s1)c1ccccc1Cl | / | . | . | . | . | . | / | /
CCOc1ccc(-c2c(C#N)c(N)nc3sc(C(=O)c4ccccc4)c(N)c23)cc1 | . | . | . | 72 | . | . | . | 63
CCOC(=O)COc1c(Br)cc(/C=C2\SC(=O)N(CC(=O)N3CCCC3)C2=O)cc1OC | . | . | . | 49 | . | . | . | .
Nc1ccc(C(=O)n2c3ccccc3c3ccccc32)cc1 | / | . | . | 78 | . | . | 92 | 85
C[C@@H]1CCCCO[C@@H](CN(C)Cc2ccccc2)[C@H](C)CN([C@H](C)CO)C(=O)c2cc(NC(=O)Cc3ccccc3)ccc2O1 | . | / | / | / | / | / | / | /
CN(C)C(=O)/C(C#N)=C\c1cc(Br)c(Sc2ccc(Cl)cc2)o1 | / | 78 | . | 57 | . | . | . | 103
COc1ccc(C2=Nn3c(nnc3-c3ccc(OC)cc3)SC2)cc1 | / | . | . | . | . | . | / | /
COc1ccc(-c2cc(=O)oc3cc(OC(=O)C4CCCCC4)c(Cl)cc23)cc1 | . | . | . | . | . | . | / | / | Mdm2-MdmX confirm=91
C[C@H]1CN([C@@H](C)CO)C(=O)c2cccc(NS(=O)(=O)c3ccc(Cl)cc3)c2O[C@@H]1CN(C)Cc1ccc(-c2ccccc2)cc1 | . | / | / | / | / | / | / | /
Cc1noc(C)c1S(=O)(=O)Nc1ccc2c(c1)C(=O)N([C@H](C)CO)C[C@@H](C)[C@H](CN(C)CC1CCCCC1)OCCCC[C@@H](C)O2 | . | / | / | / | / | / | / | /
COc1cccc(NC(=O)Nc2nc(-c3ccc(OC)c(OC)c3)cs2)c1 | 104 | 105 | . | . | 80 | 52 | / | / | Mdm2-MdmX confirm=103
COc1ccc(C(=O)O/N=C(\N)Cc2ccc(Cl)c(Cl)c2)cc1OC | . | 104 | . | 88 | . | . | . | .
Oc1ccc2ccccc2c1-c1sc(Nc2ccccc2)n[n+]1-c1ccc(F)cc1 | . | . | . | . | . | . | / | /
CCN(CC)CCn1c2ccccc2c2nc3ccc([N+](=O)[O-])cc3cc21 | . | . | . | . | . | . | / | / | Mdm2-MdmX confirm=83
Cn1c2c(c(=O)n(C)c1=O)C(C(F)(F)F)(C(F)(F)F)N=C(c1ccc(Cl)cc1)N2 | / | . | 81 | . | 72 | . | / | / | Mdm2-MdmX confirm=97
COc1cccc(C#Cc2ccc([C@H]3[C@H]4CN(C(=O)c5ccccc5)CC(=O)N4[C@H]3CO)cc2)c1 | . | / | / | / | / | / | / | /
Cc1nc(SCc2ccc(C(=O)O)cc2)nc2c1CCCC2 | . | . | . | 82 | . | . | 89 | 62
COc1ccc(CN2[C@@H](CC(C)=O)c3ccc(/C=C/C(C)=O)cc3S2(=O)=O)cc1 | . | 106 | . | 43 | . | . | . | .
SMILES | PAX8 inh HTS | Peg3 promoter | Shn3 inh set2 | HIF-2a inh | TRPM1 prom inh | LMP1 NFkB inh | HIF-2a conf | HIF-1a counter | others
O=C(CCCN1C(=O)/C(=C\c2ccccc2)SC1=S)N1CCOCC1 | . | . | . | . | . | . | / | /
CC(=O)OCCCNc1cc(Sc2ccc(Cl)cc2)c2nonc2c1[N+](=O)[O-] | . | 103 | ? | 79 | 75 | . | . | 97
C[C@H](CO)N1C[C@H](C)[C@@H](CN(C)S(C)(=O)=O)Oc2ccc(NC(=O)Cc3cn(C)c4ccccc34)cc2CC1=O | . | / | / | / | / | / | / | /
Cc1ccc(C(=O)Cn2c(C(=O)/C=C/c3ccccc3)nc3ccccc32)cc1 | / | . | . | 48 | . | . | . | 60
Cc1ccc(S(=O)(=O)N(C)C[C@H]2Oc3c(cccc3N(C)C)C(=O)N([C@@H](C)CO)C[C@H]2C)cc1 | . | / | / | / | / | / | / | /
CC(=O)/C(=C/c1ccccc1)C(=O)Nc1ccccc1C | . | 73 | . | 92 | . | . | 88 | 103
O=C(OCn1ncc(Cl)c(Cl)c1=O)c1cccc(C(F)(F)F)c1 | / | 104 | 97 | 93 | 94 | . | 97 | 105 | Mdm2-MdmX confirm=103
Cc1nc(SC(C)C(=O)NCC2CCCO2)c2cc(-c3ccccc3)sc2n1 (stereo not given) | . | . | . | . | . | . | / | / | Mdm2-MdmX confirm=101
Cc1nc(C)c(C(=O)Nc2ncc([N+](=O)[O-])s2)o1 | . | . | . | 56 | . | 49 | 59 | .
Cc1[nH]n(-c2ccccc2)c(=O)c1N=Nc1c(O)cc(S(=O)(=O)N(C)C)c2ccccc12 | . | 62 | . | . | . | . | / | / | Mdm2-MdmX confirm=89
CC(C)NC(=O)N(C)C[C@H]1Oc2ccc(NC(=O)CCC(F)(F)F)cc2C(=O)N([C@@H](C)CO)C[C@H]1C | . | / | / | / | / | / | / | /
CC(=O)NC(c1cc(Cl)c2ccccc2c1O)C(C)C (stereo not given) | . | . | . | . | . | . | / | /
O=S(=O)(c1ccc(Cl)cc1)c1snnc1-c1ccccc1 | / | 93 | . | 58 | 83 | . | 63 | 103 | Mdm2-MdmX confirm=103
C=CCSc1nc2ccccc2n1C(=O)/C=C/c1cc(OC)c(OC)c(OC)c1 | / | 98 | 97 | 83 | 87 | 81 | 88 | 106
C/C(=N\NC(=S)NC1CCCCC1)c1ccc(Cl)c(Cl)c1 | . | . | . | . | . | . | / | /
COc1cccc(C(=O)C(C#N)=C(SC)SC)c1 | . | 102 | . | 80 | 82 | . | 91 | .
O=C(NCC[C@H]1CC[C@H](NS(=O)(=O)c2cccc(F)c2)[C@@H](CO)O1)C1CCC1 | . | / | / | / | / | / | / | /
O=C(C[C@H]1CC[C@@H]2[C@H](COC[C@H](O)CN2C(=O)Cc2ccccc2)O1)NC1CCCC1 | . | / | / | / | / | / | / | /
CC(C)NCC(O)COC1CCC(C(C)(C)C)CC1 (stereo not given) | . | . | . | . | . | . | / | /
CCCCn1c(NC(=S)Nc2ccccc2)nc2ccccc21 | / | . | . | 42 | . | . | . | 50
CCC(=O)N1CC(=O)N2[C@H](C1)[C@H](c1ccc(C#CC3CCCC3)cc1)[C@@H]2CO | . | / | / | / | / | / | / | /
Cc1ccc(-c2ccccc2[C@H]2[C@@H](C#N)N(C(=O)Cc3cccnc3)[C@@H]2CO)cc1 | . | / | / | / | / | / | / | /
CCOC(=O)/C(=C/c1ccc(OC(F)F)cc1)C1=Nn2c(nnc2-c2ccc(Cl)cc2)SC1 | . | 106 | 95 | 88 | 95 | . | 43 | 105
